{"source": "ChEMBL document CHEMBL4513216", "about": "“Probing the Open Global Health Chemical Diversity Library for Multistage-Active Starting Points for Next-Generation Antimalarials” (ACS Infect Dis, 2020)", "note": "In all, about 69,000 compounds went through this assay and about 8,600 (12%) showed an effect of 50% or more. The full list was thinned out, with strong results kept by preference."}
{"tested_on": "Plasmodium berghei", "assay": "Screen against P. berghei liver stage (PbLuc), transformed with Luciferase, at 10uM", "assay_type": "functional, HepG2", "details": "tested at 10 uM", "units": {"INHIBITION": "%"}}
{"smiles": "CCCC(=O)N1CCN(Cc2cc(-c3ccncc3)nn2C)CC1", "INHIBITION": 8.72}
{"smiles": "NC(=O)CN1CCC(c2cc(C(F)(F)F)n3ccnc3n2)CC1", "INHIBITION": 30.8}
{"smiles": "Cc1n[nH]cc1CNCC1(c2ccc3c(c2)OCO3)CCOCC1", "INHIBITION": -21.4}
{"smiles": "CS(=O)(=O)N1C[C@@H]2C[C@H](C(=O)N3CCOCC3)[C@H](C1)O2", "INHIBITION": 0.112}
{"smiles": "Cc1nc(CN2CCC(C(=O)O)(n3ccc(C(C)C)n3)CC2)co1", "INHIBITION": -35.2}
{"smiles": "Cc1ccc(C(=O)N2CCC3(CCC(=O)N(CC(N)=O)C3)CC2)cc1", "INHIBITION": 36.8}
{"smiles": "CC(C)n1cc(-n2cc3nc(N4CCOCC4)[nH]cc-3c2=O)cn1", "INHIBITION": 5.18}
{"smiles": "c1cn(-c2cncc(C3CCNCC3)n2)cn1", "INHIBITION": -64.7}
{"smiles": "CN(C)C(=O)c1cccc(CN2CCOC(Cn3cncn3)C2)c1", "note": "(stereo not drawn)", "INHIBITION": 41.5}
{"smiles": "OC1(CNCCCN2CCc3ccccc32)CCNC1", "note": "(stereo not drawn)", "INHIBITION": 30.7}
{"smiles": "Cc1nc(C2CCCNC2)cc(N(Cc2c(C)nn(C)c2C)C2CC2)n1", "note": "(stereo not drawn)", "INHIBITION": -21.5}
{"smiles": "CCCNC(=O)c1ccc(S(=O)(=O)NCC2(O)CCCNC2)cc1", "note": "(stereo not drawn)", "INHIBITION": 43.4}
{"smiles": "c1cncc(OCc2noc3c2CN(Cc2cccs2)CC3)c1", "INHIBITION": -26.5}
{"smiles": "Cn1cccc1CN1CCC2(CC1)CCN(C(=O)c1cnccn1)CC2", "INHIBITION": 39.5}
{"smiles": "CC(C)Cc1nc(CCn2cncn2)n(-c2ccc3c(c2)OCCO3)n1", "INHIBITION": 41.2}
{"smiles": "Cc1cnc(CN(C)C2CCN(Cc3sc(C)nc3C)C2)o1", "note": "(stereo not drawn)", "INHIBITION": 21.6}
{"smiles": "Cc1ccc(F)cc1C(=O)N1CCOCC12CCCC2", "INHIBITION": 69.1}
{"smiles": "CCOC(=O)C1CCN(c2cc(C(=O)N3CCOCC3)nc(C)n2)CC1", "INHIBITION": 62.9}
{"smiles": "CCn1nc(C)c2nc(C(C)C)nc(N3CCCC3)c21", "INHIBITION": 15.4}
{"smiles": "COc1ccccc1-c1cc(C(=O)Nc2nc[nH]n2)[nH]n1", "INHIBITION": -36}
{"smiles": "Cc1ccc(CNC(=O)NCc2ccco2)s1", "INHIBITION": 10.7}
{"smiles": "COCCCNC(=O)C(C)(C)N(C)C1CCCC1", "INHIBITION": 72.1}
{"smiles": "CNC(=O)C1Cn2ccnc2C2(CCN(C(=O)c3ccoc3C)CC2)O1", "note": "(stereo not drawn)", "INHIBITION": -7.7}
{"smiles": "COC(=O)C(NC(=O)CC(C)C)c1cc(F)ccc1F", "note": "(stereo not drawn)", "INHIBITION": 15.6}
{"smiles": "CN(Cc1nc(Cc2cccc(C(F)(F)F)c2)no1)C1CCOCC1", "INHIBITION": 22.1}
{"smiles": "O=C(c1cc(C2CC2)on1)N1C[C@H]2CC[C@](O)(c3ccccc3F)[C@H]2C1", "INHIBITION": 53.45}
{"smiles": "Cc1cc(CC(C)NC(=O)Cc2cc(F)ccc2C)[nH]n1", "note": "(stereo not drawn)", "INHIBITION": 73}
{"smiles": "COc1cc(N2C[C@@H]3COC[C@]3(COc3ccc(C#N)cn3)C2)ncn1", "INHIBITION": 71.1}
{"smiles": "CN1CC[C@]2(CN(Cc3nccs3)C[C@H]2c2ccccc2)C1=O", "INHIBITION": -2.41}
{"smiles": "CCOC(=O)NCCC(O)c1ccoc1", "note": "(stereo not drawn)", "INHIBITION": 52.1}
{"smiles": "CCOc1ccc(-n2nc(C)c(CC(C)=O)c2C)cc1C(N)=O", "INHIBITION": 52.8}
{"smiles": "Cc1c(C(=O)N2CCC(O)(CN(C)C)C2)c2ccccc2n1C", "note": "(stereo not drawn)", "INHIBITION": 35.2}
{"smiles": "Nc1ncc(-c2ccc(F)cc2)c(C2CCCNC2)n1", "note": "(stereo not drawn)", "INHIBITION": 28.3}
{"smiles": "Cc1cc(C)c(CNCC(O)c2ccc(F)c(F)c2)c(C)c1", "note": "(stereo not drawn)", "INHIBITION": -20.3}
{"smiles": "COc1ccc(CNc2cnn(CC(F)F)c2)cc1", "INHIBITION": 64.9}
{"smiles": "CC(=O)NCC(=O)N1CCOC2(CCCN(c3cccnc3)C2)C1", "note": "(stereo not drawn)", "INHIBITION": 6.8}
{"smiles": "CCOc1nnc(CN2CCC(c3nc4ccccc4[nH]3)CC2)s1", "INHIBITION": -35.9}
{"smiles": "CN(Cc1ccccc1)C(=O)Cn1nc(N2CCSCC2)ccc1=O", "INHIBITION": -22.9}
{"smiles": "OCCCc1nncn1-c1cccc(C(F)(F)F)c1", "INHIBITION": 33.4}
{"smiles": "Cc1cc(C)n(CC2CCCN2C(=O)CCc2ccco2)n1", "note": "(stereo not drawn)", "INHIBITION": 27.25}
{"smiles": "COc1ccc(C[C@H]2CN(C(=O)c3cnoc3)CC[C@@H]2OC)cc1", "INHIBITION": -50.4}
{"smiles": "CCc1nc(C2NC3(CCCC3)C(=O)N2CC2CC2)cs1", "note": "(stereo not drawn)", "INHIBITION": 61.6}
{"smiles": "COc1cccc(C(=O)NCCCN2CCc3ccccc3C2)c1OC", "INHIBITION": 25.3}
{"smiles": "CCC1CN(CC(=O)NCc2ccco2)CCO1", "note": "(stereo not drawn)", "INHIBITION": 36.6}
{"smiles": "Cn1cc(N)c(-c2nnc3n2CCCC3)n1", "INHIBITION": 42.6}
{"smiles": "Cc1nc(N2CCCC2)ccc1NCc1ccccn1", "INHIBITION": 42.3}
{"smiles": "O=C1CCCN1CCCC(=O)N1CCC2(CC1)[C@H](O)C[C@@H]2O", "INHIBITION": 9.56}
{"smiles": "O=C(c1ccc(Cn2cc(Br)cn2)cc1)N1CCOCC1", "INHIBITION": 37.7}
{"smiles": "O=C(c1ccco1)N1C[C@H]2CCCN(CC3CC3)[C@H]2C1", "INHIBITION": 25.5}
{"smiles": "Cc1c(-c2ccccc2)ncn1CC(c1cccnc1)N1CCOCC1", "note": "(stereo not drawn)", "INHIBITION": 37.2}
{"smiles": "COC1CCN(C(=O)c2ccccc2NCc2cccnc2)CC1", "INHIBITION": -30}
{"smiles": "CCOC(=O)N1CCN(C(=O)c2sc(-c3ccccc3)nc2C)CC1", "INHIBITION": 74.7}
{"smiles": "CC(C)NC(=O)c1cccc(Oc2ccc3nncn3n2)c1", "INHIBITION": 2.84}
{"smiles": "Cc1nc(NC(=O)c2ccc(-n3ncc(C#N)c3N)cc2)sc1C", "INHIBITION": 50.3}
{"smiles": "CC[C@H]1CN(C(=O)c2cccc(-n3cnnc3)n2)CC[C@@]1(C)O", "INHIBITION": -0.71}
{"smiles": "O=C([C@H]1CCCO1)N1CCN(Cc2cccnc2)c2ncccc2C1", "INHIBITION": 15.4}
{"smiles": "CC(C)NCc1cccnc1N1CCN(c2ccccn2)CC1", "INHIBITION": 37.7}
{"smiles": "Cc1nc(C)c(C)c(N2C[C@@H](CN3CCCN(C)CC3)[C@@H](CO)C2)n1", "INHIBITION": 15.5}
{"smiles": "Cc1nc(C(C)(C)NC(=O)Nc2cccc(C#N)c2)no1", "INHIBITION": -4.74}
{"smiles": "CN(CCOc1ccc(C#N)cc1)CC1CCS(=O)(=O)C1", "note": "(stereo not drawn)", "INHIBITION": 22.6}
{"smiles": "CN1CCN(C(=O)c2cnc3c(cnn3C3CCCC3)c2)CC1", "INHIBITION": 24.8}
{"smiles": "O=C(c1ccco1)N1CCC(n2nc(-c3ccco3)ccc2=O)CC1", "INHIBITION": -8.12}
{"smiles": "O=C(c1ccco1)N1CCC2(CCCN(c3ncccn3)C2)C1", "note": "(stereo not drawn)", "INHIBITION": 77.4}
{"smiles": "CC(OCC(F)(F)F)C(=O)N1CCCC1", "note": "(stereo not drawn)", "INHIBITION": -1.37}
{"smiles": "c1cc(C2CC2)n2cnc(C3CN(Cc4nccs4)CCO3)c2c1", "note": "(stereo not drawn)", "INHIBITION": 15.7}
{"smiles": "COC1CCN(C(=O)C2CCCC2)CC(=O)N(C)c2ccccc21", "note": "(stereo not drawn)", "INHIBITION": 33.6}
{"smiles": "NC(=O)CSc1ccccc1NC(=O)CC1C=CCC1", "note": "(stereo not drawn)", "INHIBITION": -54.9}
{"smiles": "CS(=O)(=O)N1CCC2(CC1)CC(NCc1ccco1)c1ccccc12", "note": "(stereo not drawn)", "INHIBITION": 66.6}
